Measurements published in the supplement of paper PMC10849652.
About 7,900 targets were measured; listed, in parts, are those with a hit and a random draw of the rest. About 0.6% of all pairs of compound and target were hits.

Key:
Test in all cases: log2 fold change, soluble protein after heating vs DMSO (PISA); higher = thermal stabilisation; K562 cells, 10 uM, 30 min; active = over 0.2 and 3.5 SD of the protein, either way, in both replicates (recomputed)
[1] = compound: Cc1ccc(NC(=O)c2ccc(CN3CC[C@H](N(C)C)C3)c(C(F)(F)F)c2)cc1Nc1nccc(-c2cncnc2)n1 [bafetinib]
Method in brief: (§1)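 Values are thermal stability changes relative to control samples and are taken from duplicates. They are stated as log2 fold changes. Before quantification by TMTpro 16plex LC-MS/MS with equalised channel sums, K562 cells at 2×10^6 cells/mL were treated with 10 μM compound for 30 min, heated in aliquots for 3 min across 48°C-58°C, pooled, extracted in PBS with 0.5% NP-40 at 4°C, and centrifuged at 21,000xg for 90 min to give the soluble supernatant.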

[2] = compound: Cc1nc(Nc2ncc(C(=O)Nc3c(C)cccc3Cl)s2)cc(N2CCN(CCO)CC2)n1 [dasatinib]
Method in brief: as §1

[3] = compound: Cn1cc(-c2ccc3c(c2)CCN3C(=O)Cc2cccc(C(F)(F)F)c2)c2c(N)ncnc21
Method in brief: as §1

[4] = compound: Cn1cc(-c2ccc3nnc(C(F)(F)c4ccc5ncccc5c4)n3n2)cn1
Method in brief: as §1

[5] = compound: Cn1cncc1[C@@](N)(c1ccc(Cl)cc1)c1ccc2c(c1)c(-c1cccc(Cl)c1)cc(=O)n2C [tipifarnib]
Method in brief: as §1

[6] = compound: NC(=O)Nc1cc(-c2cccc(F)c2)sc1C(=O)N[C@H]1CCCNC1
Method in brief: as §1

[7] = compound: NCC(=O)Nc1ccc(-n2nc(C(F)(F)F)cc2-c2ccc3c(ccc4ccccc43)c2)cc1
Method in brief: as §1

[8] = compound: Nc1ccccc1NC(=O)c1ccc(CNC(=O)OCc2cccnc2)cc1 [entinostat]
Method in brief: as §1

[9] = compound: O=C(CCCCCCNC(=O)c1cnc(N(c2ccccc2)c2ccccc2Cl)nc1)NO [citarinostat]
Method in brief: as §1

[10] = compound: O=C1NC(=O)C(c2cnc3ccccn23)=C1c1cn2c3c(cc(F)cc13)CN(C(=O)N1CCCCC1)CC2
Method in brief: as §1

[11] = compound: c1cc(OCCN2CCCCC2)cc(-c2n[nH]c3ccc(-c4nnc[nH]4)cc23)c1
Method in brief: as §1

[12] = compound: NC(=O)c1cnc(N[C@@H]2CCCC[C@@H]2N)nc1Nc1cccc(-n2nccn2)c1
Method in brief: as §1

[13] = compound: Cc1cn(-c2cc(NC(=O)c3ccc(C)c(Nc4nccc(-c5cccnc5)n4)c3)cc(C(F)(F)F)c2)cn1 [nilotinib]
Method in brief: as §1

[14] = compound: Cc1nc(Nc2n[nH]c3c2CN(C(=O)N[C@H](CN(C)C)c2ccccc2)C3(C)C)c2sccc2n1
Method in brief: as §1

[15] = compound: Cc1ncc(-c2ccnc(Nc3ccc(S(C)(=O)=O)cc3)n2)n1C(C)C
Method in brief: as §1

[16] = compound: Cc1cccc(CC(=O)N2CCc3c2ccc(-c2cn(C)c4ncnc(N)c24)c3F)n1
Method in brief: as §1

[17] = compound: O=C(CCCCCCC(=O)Nc1ccccc1)NO [vorinostat]
Method in brief: as §1

[18] = compound: FC(F)(F)c1ccc(/C=C/c2nc(COc3ccc(CCCCn4ccnn4)cc3)co2)cc1 [mubritinib]
Method in brief: as §1

[19] = compound: NC1(c2ccc(-c3nc4ccn5c(=O)[nH]nc5c4cc3-c3ccccc3)cc2)CCC1
Method in brief: as §1

[20] = compound: O=C(O)c1ccc2c(c1)nc(Nc1cccc(Cl)c1)c1ccncc12 [silmitasertib]
Method in brief: as §1

Measured: log2 fold change

LRFN1 (UniProt Q9P244)
Chain of UniProt Q9P244 (Q9P244 whole entry, looked up): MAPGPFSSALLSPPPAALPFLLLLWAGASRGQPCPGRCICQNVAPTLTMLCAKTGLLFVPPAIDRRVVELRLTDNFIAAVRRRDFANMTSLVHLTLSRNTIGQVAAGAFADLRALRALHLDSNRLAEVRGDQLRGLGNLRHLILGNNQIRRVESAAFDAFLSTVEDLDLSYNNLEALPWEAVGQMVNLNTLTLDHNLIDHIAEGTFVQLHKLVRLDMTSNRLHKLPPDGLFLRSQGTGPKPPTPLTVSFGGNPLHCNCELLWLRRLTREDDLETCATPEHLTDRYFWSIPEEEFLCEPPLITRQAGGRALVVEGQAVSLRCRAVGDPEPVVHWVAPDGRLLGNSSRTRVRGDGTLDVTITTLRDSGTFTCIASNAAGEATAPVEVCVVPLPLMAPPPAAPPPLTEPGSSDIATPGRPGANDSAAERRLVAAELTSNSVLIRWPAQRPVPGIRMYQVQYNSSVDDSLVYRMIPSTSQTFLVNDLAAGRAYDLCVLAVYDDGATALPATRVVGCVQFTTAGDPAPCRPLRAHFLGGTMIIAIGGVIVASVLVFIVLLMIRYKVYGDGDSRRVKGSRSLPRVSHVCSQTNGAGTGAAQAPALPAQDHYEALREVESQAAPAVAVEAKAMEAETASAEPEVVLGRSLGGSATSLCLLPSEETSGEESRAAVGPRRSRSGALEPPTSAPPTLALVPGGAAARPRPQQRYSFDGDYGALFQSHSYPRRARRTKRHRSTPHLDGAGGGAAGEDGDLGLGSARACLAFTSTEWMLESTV
inactive: [1] -0.017 | [2] -0.129 | [3] 0.178 | [4] 0.011 | [5] -0.026 | [6] -0.14 | [7] -0.166 | [8] 0.133 | [9] -0.06 | [10] 0.036 | [11] 0.716

MFAP3 (UniProt P55082)
Chain of UniProt P55082 (P55082 whole entry, looked up): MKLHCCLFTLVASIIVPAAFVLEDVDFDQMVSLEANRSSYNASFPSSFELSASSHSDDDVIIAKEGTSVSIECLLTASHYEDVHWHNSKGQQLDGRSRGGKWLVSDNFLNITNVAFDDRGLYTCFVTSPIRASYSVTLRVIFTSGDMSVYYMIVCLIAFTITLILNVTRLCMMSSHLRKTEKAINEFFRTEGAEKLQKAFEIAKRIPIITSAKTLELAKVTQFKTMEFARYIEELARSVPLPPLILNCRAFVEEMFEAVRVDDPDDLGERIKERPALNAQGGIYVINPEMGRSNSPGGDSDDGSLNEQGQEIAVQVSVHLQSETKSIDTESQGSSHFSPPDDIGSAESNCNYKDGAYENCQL
inactive: [1] -0.385 | [2] -0.083 | [6] 0.043 | [12] -0.04 | [7] -0.09 | [8] -0.052 | [10] -0.243

LYN isoform 2 (UniProt P07948)
Chain of UniProt P07948 (P07948 whole entry, looked up): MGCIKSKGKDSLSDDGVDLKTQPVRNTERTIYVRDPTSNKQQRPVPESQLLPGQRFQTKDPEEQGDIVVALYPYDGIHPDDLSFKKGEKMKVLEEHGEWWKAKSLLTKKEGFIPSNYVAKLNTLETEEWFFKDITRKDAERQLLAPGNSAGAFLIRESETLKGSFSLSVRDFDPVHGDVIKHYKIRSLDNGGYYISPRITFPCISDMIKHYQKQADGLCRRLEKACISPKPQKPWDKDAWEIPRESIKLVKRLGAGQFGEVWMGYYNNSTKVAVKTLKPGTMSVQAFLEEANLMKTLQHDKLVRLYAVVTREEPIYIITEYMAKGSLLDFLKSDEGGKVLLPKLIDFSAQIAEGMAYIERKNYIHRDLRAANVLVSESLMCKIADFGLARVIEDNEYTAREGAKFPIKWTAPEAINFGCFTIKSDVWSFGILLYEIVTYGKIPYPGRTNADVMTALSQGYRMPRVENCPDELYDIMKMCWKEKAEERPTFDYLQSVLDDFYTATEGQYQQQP
inactive: [13] -0.001 | [14] -0.418 | [15] -0.006 | [3] 0 | [5] 0.075 | [6] 0.162 | [12] 0.014 | [7] -0.073 | [8] -0.155 | [10] 0.082

MFSD12 isoform 3 (UniProt Q6NUT3)
Chain of UniProt Q6NUT3 (Q6NUT3 whole entry, looked up): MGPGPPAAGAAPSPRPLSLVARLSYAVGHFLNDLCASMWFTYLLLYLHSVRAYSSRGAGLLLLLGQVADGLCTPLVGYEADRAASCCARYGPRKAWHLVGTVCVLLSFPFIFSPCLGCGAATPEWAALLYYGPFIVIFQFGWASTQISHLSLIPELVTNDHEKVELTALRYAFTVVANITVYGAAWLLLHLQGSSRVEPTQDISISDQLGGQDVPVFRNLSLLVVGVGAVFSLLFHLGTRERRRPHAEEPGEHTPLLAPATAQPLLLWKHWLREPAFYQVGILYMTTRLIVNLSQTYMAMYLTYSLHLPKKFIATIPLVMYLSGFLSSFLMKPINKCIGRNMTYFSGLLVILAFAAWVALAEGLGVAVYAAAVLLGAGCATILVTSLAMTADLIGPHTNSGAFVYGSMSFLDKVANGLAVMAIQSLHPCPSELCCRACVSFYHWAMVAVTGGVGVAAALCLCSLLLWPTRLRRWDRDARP
inactive: [16] 0.047 | [2] -0.093 | [3] -0.124 | [6] 0.073 | [12] -0.159 | [8] -0.067 | [17] 0.11 | [9] 0.1 | [11] -0.162

LUM (UniProt P51884)
Chain of UniProt P51884 (P51884 whole entry, looked up): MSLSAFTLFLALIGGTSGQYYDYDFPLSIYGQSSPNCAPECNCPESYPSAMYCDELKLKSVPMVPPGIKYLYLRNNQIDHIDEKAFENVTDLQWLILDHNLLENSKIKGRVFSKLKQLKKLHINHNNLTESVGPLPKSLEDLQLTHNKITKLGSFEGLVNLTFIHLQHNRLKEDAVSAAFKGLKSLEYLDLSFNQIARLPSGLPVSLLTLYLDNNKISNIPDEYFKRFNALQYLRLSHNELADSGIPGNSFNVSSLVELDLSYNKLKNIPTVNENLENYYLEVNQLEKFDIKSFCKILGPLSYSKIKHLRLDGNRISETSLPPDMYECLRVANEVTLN
inactive: [13] 0.449 | [14] 0.036 | [2] 0.002 | [15] 0.257 | [3] 0.177 | [4] -0.075 | [5] 0.055 | [6] -0.067 | [12] -0.108 | [7] -0.002 | [8] -0.033 | [9] -0.042 | [10] 0.185 | [11] 0.47

MAPK11 (UniProt Q15759)
Chain of UniProt Q15759 (Q15759 whole entry, looked up): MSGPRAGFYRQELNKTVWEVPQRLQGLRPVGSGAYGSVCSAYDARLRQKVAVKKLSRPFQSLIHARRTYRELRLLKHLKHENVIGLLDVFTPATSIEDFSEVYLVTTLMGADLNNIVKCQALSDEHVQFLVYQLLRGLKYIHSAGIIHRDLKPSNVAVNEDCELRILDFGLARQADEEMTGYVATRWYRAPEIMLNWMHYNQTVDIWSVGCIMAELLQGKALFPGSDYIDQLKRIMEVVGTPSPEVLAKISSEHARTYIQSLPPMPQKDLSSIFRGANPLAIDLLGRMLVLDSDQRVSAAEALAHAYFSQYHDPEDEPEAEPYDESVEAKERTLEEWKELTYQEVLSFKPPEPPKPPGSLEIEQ
inactive: [16] -0.116 | [4] -0.024 | [17] 0.033

ING5 (UniProt Q8WYH8)
Chain of UniProt Q8WYH8 (Q8WYH8 whole entry, looked up): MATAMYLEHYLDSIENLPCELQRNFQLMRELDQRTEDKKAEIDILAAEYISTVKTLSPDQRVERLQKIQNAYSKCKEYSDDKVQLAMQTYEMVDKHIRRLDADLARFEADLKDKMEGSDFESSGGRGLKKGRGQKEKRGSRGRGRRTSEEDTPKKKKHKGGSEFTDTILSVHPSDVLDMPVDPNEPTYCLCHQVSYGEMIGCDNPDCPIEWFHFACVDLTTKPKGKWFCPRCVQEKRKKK
inactive: [3] 0.164 | [5] 0.045 | [18] 0.206 | [19] -0.042 | [9] 0.115 | [20] -0.013 | [11] -0.008

MED29 (UniProt Q9NX70)
Chain of UniProt Q9NX70 (Q9NX70 whole entry, looked up): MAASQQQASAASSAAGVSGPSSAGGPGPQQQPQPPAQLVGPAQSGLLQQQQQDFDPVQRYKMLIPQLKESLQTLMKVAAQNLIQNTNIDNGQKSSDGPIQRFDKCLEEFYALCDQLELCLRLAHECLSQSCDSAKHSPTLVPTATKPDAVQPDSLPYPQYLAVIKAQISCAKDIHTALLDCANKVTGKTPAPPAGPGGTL
inactive: [13] 0.017 | [14] 0.027 | [2] 0.226 | [15] -0.14 | [5] 0.169 | [18] -0.136 | [12] 0.05 | [19] 0.029 | [20] 0.133

LIN52 (UniProt Q52LA3)
Chain of UniProt Q52LA3 (Q52LA3 whole entry, looked up): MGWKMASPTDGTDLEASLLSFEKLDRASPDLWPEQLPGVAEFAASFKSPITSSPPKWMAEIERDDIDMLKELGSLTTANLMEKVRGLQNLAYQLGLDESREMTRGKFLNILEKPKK
inactive: [2] -0.049 | [18] -0.117 | [19] 0.294 | [20] -0.045
